{
  "source": "PubChem BioAssay (NCATS)",
  "note": "Results filed as inconclusive are left out. A call without a number means that no potency is given here. Calls of active or inactive are those of the source. Calls come from the whole dose curve; as a rule, active = well fitted inhibition curve with a large enough effect; inconclusive = small, poorly fitted or top-dose-only effect; inactive = flat fitted curve, though single readings scatter. Potency is the fitted concentration of half-maximal effect.",
  "data": [
    {"experiment": "BET inhibitor-based combinations targeting novel dependencies in MECOM-rearranged (r) AML: AML-194 cell line (AID 2202237; note: nearly all actives have a fitted effect of over 40% in size)", "settings": "AML-194 (MECOM-r AML) viability, CellTiter-Glo, 48 h; series mostly up to 46 µM", "source_text": "Ecotropic viral insertion site 1 (EVI1) is located on chromosome 3q26.2 as part of the MECOM (MDS and EVI1 complex) locus. Under normal hematopoiesis, EVI1 is a regulator of hematopoietic stem cell maintenance and self-renewal and EVI1 levels decrease as the cells differentiate. In approximately 5-10% of de novo acute myeloid leukemia (AML) EVI1 is aberrantly expressed, including Chromosomal inv(3)(q21;q26.2) or t(3;3)(q21;q26.2) alterations (MECOM-r) that account for about 50% of AML with EVI1 overexpression 31. AMLs with high levels of EVI1 have a poor prognosis and an overall survival time averaging between 10-14 months. EVI1 overexpression confers resistance in leukemia cells, highlighting the need to develop new targeted therapies for EVI1 overexpressing AMLs.\nHere, we performed an unbiased chemical drug screening by evaluating the single agent activity of a collection of 2,480 oncology-focused, approved and investigational drugs (NCATS Mechanism Interrogation Plates, MIPE v5.0) against a panel of seven AML cell lines. These included four MECOM-r cell-lines (AML-191, AML-194, UCSD-AML1 and HNT-34) and three non-MECOM-r AMLs (MV4-11, OCI-AML3 and SET-2). Exploiting the mechanistic redundancy built in the library, we identified target-level sensitivities in MECOM-r AML cells and relative activity as compared to other AML subtypes.\nA collection of 2480 mechanistically annotated dugs (MIPE v5.0) was used to screen four 3q26.2 rearranged AML cell lines and three non-3q26.2 rearranged AML cell lines. This library purposely exploits redundancy by including multiple inhibitors of key onco-targets, while simultaneously encompassing mechanistic diversity, targeting more than 800 distinct mechanisms of action. Briefly, cells were seeded in 5 uL of growth media using a Multidrop Combi dispenser into 1536 well white polystyrene tissue culture treated plates (Corning) at a density of 500cells/well. For each cell-line, for each of the 2480 drugs in MIPE v5.0 library, an 11-point dose curve was generated via a 1536 pin-tool. Plates were incubated for 48 hr at standard incubator conditions, covered by a stainless steel gasketed lid to prevent evaporation. Cell viability was determined by luminescence based, Cell Titer Glo assay (Promega). In detail, 3 uL of Cell Titer Glo were added to each well and plates were incubated at room temperature for 15 min with a stainless-steel lid in place. Luminescence readings were taken using a Viewlux (PerkinElmer) with a 2 s exposure time per plate. Compound dose-response curves were normalized to DMSO and empty well controls on each plate. Quantitative drug activity data from dose-response curves was determined utilizing area Under the Curve (AUC) and Z-transformed AUC (Z-AUC, a mean-centering transformation applied to each individual cell-line screened).", "values": [
      {"molecule": "O=c1c(O)c(-c2ccc(O)cc2)oc2cc(O)cc(O)c12", "Potency": "inactive"},
      {"molecule": "Nc1nc(Cl)nc2c1ncn2[C@H]1C[C@H](O)[C@@H](CO)O1", "Potency": "0.0742 µM (active)"},
      {"molecule": "CC(C)(Oc1ccc(C2CC2(Cl)Cl)cc1)C(=O)O", "note": "(stereo not given)", "Potency": "inactive"},
      {"molecule": "CCCC(CCC)C(=O)Nc1ccn([C@@H]2O[C@H](CO)[C@@H](O)C2(F)F)c(=O)n1", "Potency": "2.63 µM (active)"},
      {"molecule": "COc1cc(N2CCN(C)CC2)ccc1Nc1nccc(-c2cn(C)c3cnccc23)n1", "Potency": "14.8 µM (active)"},
      {"molecule": "CC(=O)c1c(C)c2cnc(Nc3ccc(N4CCNCC4)cn3)nc2n(C2CCCC2)c1=O", "Potency": "14.8 µM (active)"},
      {"molecule": "Nc1nc2c(ncn2COC(CO)CO)c(=O)[nH]1", "Potency": "inactive"},
      {"molecule": "C[C@]12CC[C@H](O)CC1=CCC1C2CC[C@]2(C)C(n3cnc4ccccc43)=CCC12", "note": "(stereo not given in full)", "Potency": "inactive"},
      {"molecule": "Cc1cccc(CN2CCN(C(c3ccccc3)c3ccc(Cl)cc3)CC2)c1", "note": "(stereo not given)", "Potency": "inactive"},
      {"molecule": "COc1ccc(-c2oc3c(CC=C(C)C)c(O)cc(O)c3c(=O)c2O)cc1", "Potency": "inactive"},
      {"molecule": "COc1ccc2nc3cc(Cl)ccc3c(Nc3cc(CN4CCCC4)c(O)c(CN4CCCC4)c3)c2n1", "Potency": "10.5 µM (active)"},
      {"molecule": "CC(=O)Nc1ccc(C(=O)Nc2ccccc2N)cc1", "Potency": "18.6 µM (active)"},
      {"molecule": "CCCOc1ccc2nc(NC(=O)OC)[nH]c2c1", "Potency": "0.235 µM (active)"},
      {"molecule": "Nc1ccn(C2CO[C@H](CO)O2)c(=O)n1", "note": "(stereo not given in full)", "Potency": "inactive"},
      {"molecule": "Cc1ccccc1C(=O)Nc1ccc(C(=O)N2CCCC(O)c3cc(Cl)ccc32)c(C)c1", "note": "(stereo not given)", "Potency": "inactive"},
      {"molecule": "CC[C@@H]([C@H](C)O)n1ncn(-c2ccc(N3CCN(c4ccc(OCC5CO[C@@](Cn6cncn6)(c6ccc(F)cc6F)C5)cc4)CC3)cc2)c1=O", "note": "(stereo not given in full)", "Potency": "4.17 µM (active)"},
      {"molecule": "CC(=O)OC[C@@H]1O[C@@H](n2ccc(=O)[nH]c2=O)[C@H](OC(C)=O)[C@H]1OC(C)=O", "Potency": "inactive"},
      {"molecule": "c1cnc2cc3c(cc2n1)C1CNCC3C1", "Potency": "inactive"},
      {"molecule": "CCCCOc1c(C(=O)c2c(F)cc(C)cc2F)cnc2n[nH]cc12", "Potency": "3.72 µM (active)"},
      {"molecule": "N#CC1(c2ccc(NC(=O)c3cccnc3NCc3ccncc3)cc2)CCCC1", "Potency": "inactive"},
      {"molecule": "CCCNC(=O)Nc1ccc(Oc2ncnc3cc(OC)c(OC)cc23)cc1Cl", "Potency": "inactive"},
      {"molecule": "CCNC(=O)[C@H]1O[C@@H](n2cnc3c(N)nc(NCCc4ccc(CCC(=O)O)cc4)nc32)[C@H](O)[C@@H]1O", "Potency": "inactive"},
      {"molecule": "CC(C)Cc1ccc(C(C)C(=O)O)cc1", "note": "(stereo not given)", "Potency": "inactive"},
      {"molecule": "COc1cc(N2CCC(N)CC2)ccc1Nc1ncc(Cl)c(-c2c[nH]c3ccccc23)n1", "Potency": "10.5 µM (active)"},
      {"molecule": "COc1ccc(-n2cnc3cc(C(=O)N4CCCCC4)ccc32)cc1", "Potency": "inactive"},
      {"molecule": "COc1cc(N2CCC(N3CCN(C)CC3)CC2)ccc1Nc1ncc(Cl)c(Nc2ccccc2S(=O)(=O)C(C)C)n1", "Potency": "16.6 µM (active)"},
      {"molecule": "CC(C)C(C)C=CC(C)C1CCC2C3=CC=C4CC(O)CCC4(C)C3CCC21C", "note": "(stereo not given)", "Potency": "inactive"},
      {"molecule": "Cc1ccc(NC(=O)c2ccc(CN3CCNCC3)cc2)cc1Nc1nccc(-c2cccnc2)n1", "Potency": "23.5 µM (active)"},
      {"molecule": "CCN(CCCOc1ccc2c(Nc3cc(CC(=O)Nc4cccc(F)c4)[nH]n3)ncnc2c1)CCOP(=O)(O)O", "Potency": "0.662 µM (active)"},
      {"molecule": "Cc1cccc(Nc2nc(-c3ccncc3)cs2)c1", "Potency": "inactive"},
      {"molecule": "COc1cc([C@H]2Oc3cc([C@H]4Oc5cc(O)cc(O)c5C(=O)[C@@H]4O)ccc3O[C@@H]2CO)ccc1O", "Potency": "inactive"},
      {"molecule": "CCc1cc(Nc2nccc(-c3c(-c4ccc(OC)c(C(=O)Nc5c(F)cccc5F)c4)nc4ccccn34)n2)c(OC)cc1N1CCC(N2CCN(S(C)(=O)=O)CC2)CC1", "Potency": "11.8 µM (active)"},
      {"molecule": "CN1CCC(=C2c3ccccc3C=Cc3ccccc32)CC1", "Potency": "inactive"},
      {"molecule": "Cc1cnc(C(=O)NCCc2ccc(S(=O)(=O)NC(=O)NC3CCCCC3)cc2)cn1", "Potency": "inactive"},
      {"molecule": "Cc1ncc(NC(=O)c2ccc(CN3CCN(C)CC3)c(C(F)(F)F)c2)cc1Nc1nccc(-c2cccnc2)n1", "Potency": "23.5 µM (active)"},
      {"molecule": "Nc1nc(OCc2cc(Br)cs2)c2[nH]cnc2n1", "Potency": "inactive"},
      {"molecule": "CNC(=O)c1ccc(C)c(-n2c(C)cc(OCc3ccc(F)cc3F)c(Br)c2=O)c1", "Potency": "inactive"},
      {"molecule": "CCCCCCCCc1ccc(CCC(N)(CO)CO)cc1", "Potency": "14.8 µM (active)"},
      {"molecule": "C[C@H](NC(=O)c1sccc1OCc1ccc(Cl)cc1)c1ccccc1", "Potency": "inactive"},
      {"molecule": "Cn1cc(-c2ccc3c(c2)CCN3C(=O)Cc2cccc(C(F)(F)F)c2)c2c(N)ncnc21", "Potency": "inactive"}
    ]}
  ]
}
